From the OligoGym collection

Each sequence was assayed against IFT52 (assay: pooled miR-30 sensor sort-seq; sequence = guide strand). Details: shRNA.
Also: reference of the scale not given here.

Row | Sequence | sensor-assay potency score (higher = more potent)
1 | ATATTGATCACTGAACATGTGA | -0.0473
2 | TTTGGCATCCTGTTGGTCCTTT | 0.0621
3 | TATTCTTCTAGTAAAAAGTTAA | -1.44

These sequences were tested against IGFBP3 in the same assay as above. Details: shRNA.

Row | Sequence | sensor-assay potency score (higher = more potent)
4 | TATCTGTGCTCTGAGACTCGTA | -0.405
5 | TACTTATCCACACACCAGCAGA | -1.2
6 | TTTCTTATAAAATCCCTTCTTG | -0.488
7 | TTCTTGATGATGATTATCTTTG | -1.16
8 | ATCTGTGCTCTGAGACTCGTAG | -0.551
9 | TATCTTTGAATGGAGGGGGTGG | -0.842
10 | TTGATGATGATTATCTTTGAAT | -0.974
11 | TAGTCAACTTTGTAGCGCTGGC | -0.23
12 | TTTAGCATGCCCTTTCTTGATG | -1.17
13 | TCGTAGTCAACTTTGTAGCGCT | -0.259
14 | TTTCTTGATGATGATTATCTTT | -1
15 | TAGCATTTCCTGGAGCTGGCGG | -0.626

These sequences were tested against IGFBP7 in the same assay as above. Details: shRNA.

Row | Sequence | sensor-assay potency score (higher = more potent)
16 | TATTTCTCTGTGTAAAACCAGT | -0.876
17 | TCCATGACTACTTTTAACCATG | -1.58
18 | TAGAGGAGATACCAGCACCCAG | -1.77
19 | TATGGAAGGACCTTGCTCGCAG | 0.0924
20 | TTGCACACGCACACGCCGCTTA | -0.533
21 | TTTTTGCTGATGCTGAAGCCTG | -1.34
22 | TATAACTAAAGTGTTAGTGGAT | 0.0715
23 | TGTCCTTTGAACTCCATAGTGA | -0.0168
24 | TTATTTTGTATTTCTCTGTGTA | 0.738
25 | ATATTCTCCAGCATCTTCCTTA | 0.0623
26 | TTTATTTTGTATTTCTCTGTGT | 0.392
27 | TAGTCTTGATGTGTGATCTTTA | -0.24

These sequences were tested against IGLL1 in the same assay as above. Details: shRNA.

Row | Sequence | sensor-assay potency score (higher = more potent)
28 | TTGGGCTGACTTAAAACGGTGA | -0.209
29 | TACTTGTTGTTGCTCTGTTTGG | -0.977
30 | TACCACGGCCAGACCCAGCAGC | -0.916
31 | TGCAGCTGTTGGGCGCAGCAGG | -1.51
32 | AGACACACCAGTGTAGCCTTGT | -0.487
33 | TCACCGTCAAGATTCCCGGATA | -1.01
34 | TCAGGTAGCTGCTGGCCGCGTA | -0.554
35 | TTGTTGTTGCTCTGTTTGGAGG | -1.19
36 | TGCTCTGCGATGCAGCTGTTGG | -1.49
37 | TAGCCTTGTTGGCTTGGAGCTC | -0.995
38 | TGGACCGGCTGCTTCCTCCAGG | -1.11
39 | TGAGACACACCAGTGTAGCCTT | 0.221
